# Source: PubChem BioAssay (NCI)
# Compounds without any hit were thinned out: in the full panel of roughly 83,000, 20% have a hit.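 Activity criterion: percent growth below 10, measured after cells in 96-well plates were exposed to a single compound concentration for 48 hours.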 Calls of active or inactive are those of the source.
# Test system: LOX IMVI melanoma
# Experiment: NCI-60 one-dose screen, 48 h (100 = growth as untreated, 0 = no growth, -100 = all killed)
# Conditions: 10 µM unless noted
row,Compound,growth
1,CCSc1oc(-c2ccccc2)nc1[P+](c1ccccc1)(c1ccccc1)c1ccccc1,-84.9% (active)
2,O=S(=O)(Nc1cc(F)cc(Cl)c1)c1ccc(-c2cnc(C3CC3)o2)cc1,39.3% (inactive)
3,COc1cc2oc(-c3cccc(NC(=O)c4ccccc4)c3)cc(=O)c2c(OC)c1OC,61.7% (inactive)

# Test system: SK-MEL-28 melanoma
# Experiment: as above
# Conditions: 10 µM unless noted
row,Compound,growth
1,O=C1Nc2ccccc2/C1=C/c1cccn1CCCCn1c2ccccc2c(=O)c2ccccc21,105% (inactive)
2,O=C1/C(=C/c2ccccc2Br)COc2ccc(O)cc21,101% (inactive)
3,O=S(=O)(Nc1ccc(Cl)c(C(F)(F)F)c1)c1ccc(-c2cnc(C3CC3)o2)cc1,19.4% (inactive)
4,Cc1cc(=O)oc2cc(OCc3nn4c(Nc5nc6ccccc6s5)c(-c5ccccc5)nc4s3)ccc12,102% (inactive)
5,COC(=O)c1c(C)c2n(c1C)C(=O)C(c1ccccc1)=C2,91.2% (inactive)
6,C#CCOC(=O)/C=C/c1cn(-c2ccccc2)nc1-c1ccc(OC)cc1,115% (inactive)
7,Cc1c2cnccc2c(C)c2c1c1cc(C#N)ccc1n2C,-39.7% (active)
8,COC(=O)c1cc(N=C2NC(=O)/C(=C/C=C/c3ccccc3)S2)ccc1O,65.4% (inactive)
9,Cc1ccc2c(Cn3cc(CSc4nc5ccccc5o4)nn3)cc(=O)oc2c1,110% (inactive)
10,O=C(CSc1nnc(-c2cnccn2)n1-c1ccccc1)c1ccc(Cl)cc1,103% (inactive)
11,NS(=O)(=O)c1ccccc1NC(=O)Nc1nc2ccccc2s1,103% (inactive)
12,CCOC(=O)C1=C(N)Oc2c(sc3c(F)cccc23)C1c1ccc(O)cc1 (centres undefined),46% (inactive)
13,COc1ccc(/C=C/C(=O)c2ccc(Nc3ccnc4cc(Cl)ccc34)cc2)cc1,118% (inactive)
14,Cc1cc(S(=O)(=O)/N=C(\N)n2nc(C)c(C)c2C)c(SCc2ccccc2)cc1Cl,91.4% (inactive)
15,COc1ccc(/C=C(\C#N)n2nnc3cc(Cl)ccc32)cc1,31.3% (inactive)
16,CSc1nnc(-c2cc3c([nH]c4ccccc43)c(-c3cccc(O)c3)n2)n1-c1ccccc1,36.2% (inactive)
17,O=C(O)c1ccc(-n2cc(/C=N/Nc3ccccc3)c(-c3ccc(F)cc3F)n2)cc1,74.1% (inactive)
18,O=C(/C=C/c1cccc(Cl)c1)c1ccc(Nc2nc(Nc3ccc(F)cc3)nc(Nc3ccc(Cl)cc3)n2)cc1,112% (inactive)

row,Compound,growth
1,CCn1cc(C(=O)NNC(=S)Nc2ccc(C)cc2)c(=O)c2ccc(C)nc21,105% (inactive)
2,CC(C)(Sc1cc(C(C)(C)C)c(OC(=O)CCCC(=O)O)c(C(C)(C)C)c1)Sc1cc(C(C)(C)C)c(OC(=O)CCCC(=O)O)c(C(C)(C)C)c1,24.9% (inactive)
3,O=C(O)c1cn(C2CC2)c2cc(N3CCN(C(=O)N(c4ccccc4)c4nc(-c5ccccc5)cs4)CC3)c(F)cc2c1=O,36.1% (inactive)
4,O=C(CSc1oc(-c2ccccc2)nc1S(=O)(=O)c1ccccc1)Nc1ccc(F)cc1,98.4% (inactive)
5,Cc1ccc2c(c1)=C/C(=C\c1cc(-c3ccccc3)oc1O)C(=O)N=2,104% (inactive)
6,c1ccc(Cn2cc3c(c2)-c2oncc2CC3)cc1,53.9% (inactive)
7,CCN(CC)c1ccc(\C=N/N=C(N)/C(N)=N\N=C/c2ccc(N(CC)CC)cc2)cc1,105% (inactive)
8,Nc1ncc(-c2ccc3ncnc(Nc4cccc(Cl)c4)c3c2)cn1,63.8% (inactive)
9,c1ccc([P+](c2ccccc2)(c2ccccc2)c2ccc3c4ccc([P+](c5ccccc5)(c5ccccc5)c5ccccc5)c5cccc(c6cccc2c63)c54)cc1,4.81% (active)
10,Cc1ccc(NC(=O)Cn2cc(CN3CCN(c4ccnc5cc(Cl)ccc45)CC3)nn2)cc1,104% (inactive)
11,O=C(Nc1nc(-c2ccc(Cl)cc2)nc2c1sc(=S)n2-c1ccccc1)C(F)(F)F,78.9% (inactive)
12,COCCn1cc(-c2csc(-c3cn(C)c4ccc(Br)cc34)n2)c2cccnc21,74.9% (inactive)
13,C#CCOc1ccc2ncnc(Nc3ccc(NC(=O)C=C)cc3)c2c1,2.36% (active)
14,Cn1cc(-c2csc(-c3c[nH]c4ccc(Br)cc34)n2)c2ccnc(Cl)c21,71.7% (inactive)
15,Nc1ncnc2c1c(-c1cccc(Cl)c1)nn2CC(=O)N1CCOCC1,105% (inactive)
16,CCSc1oc(-c2ccccc2)nc1[P+](c1ccccc1)(c1ccccc1)c1ccccc1,29.8% (inactive)
17,O=S(=O)(Nc1cc(F)cc(Cl)c1)c1ccc(-c2cnc(C3CC3)o2)cc1,71.3% (inactive)
18,COc1cc2oc(-c3cccc(NC(=O)c4ccccc4)c3)cc(=O)c2c(OC)c1OC,73.2% (inactive)
